Unmarked numbers belong to inactive results. Calls of active or inactive are those of the source.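 The calls were made as follows: active = growth inhibition above 50% at the single 2 µM test dose, taken to imply half-maximal potency below 2 µM; inactive = the rest.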

This assay is described as follows: antimalarial activity against Dd2 strain (AID 2302).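 Also: 0% = DMSO untreated growth and 100% = chloroquine plus artemisinin killed control.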 The conditions noted are these: P. falciparum Dd2 in RBCs, LDH growth readout, 72 h; at 2 µM; hits give high values.
`CCCCOc1ccc(CNCCCCCCNCc2ccc(OCCCC)c3ccccc23)c2ccccc12`: the growth inhibition is 49%.

Turning to `O=C(Nc1ccc(-c2nc3ccccc3[nH]2)cc1)c1cccc(S(=O)(=O)N2CCOCC2)c1`, the growth inhibition is 43%.

Consider `COc1ccc(NC(=O)[C@H](CC(C)C)Nc2cc(C)nc(NCCc3cccs3)n2)cc1`, for which the growth inhibition was 68% (active).

As for `O=C(NCCCCCCNCc1ccc(-c2ccccc2)cc1)Nc1ccc(Cl)c(Cl)c1`, the growth inhibition is 2%.

Take `O=C(Nc1ccc(-c2ccccc2)cc1)Nc1cccc(Cn2nc(Cl)c(N3CCNCC3)cc2=O)c1`: the growth inhibition is 79% (active).

Consider `COc1cccc(C2CCN(CCN3CCC(NC(=O)c4ccc(-c5ccc(Cl)cc5)cc4)CC3)CC2)c1`, for which the growth inhibition is 42%.

Consider `COc1ccc2nc(-c3cccc(C)n3)nc(Nc3ccncc3)c2c1`, for which the growth inhibition is 42%.

Turning to `Cc1nc2c(c(C)nn2C(C)(C)C)c(C)c1CCC(=O)Nc1ccc(CN2CCCC2)cc1`, the growth inhibition is 5%.

As for `CCCSc1nc2c(c(=O)n1Cc1ccco1)C1(CCCCC1)Cc1ccccc1-2`, the growth inhibition was 95% (active).

As for `CN(C)CCOc1cc(NC(=O)Nc2ccc3c(c2)CCCC3=O)ccc1I`, the growth inhibition was 31%.

Regarding `Nc1c2ccccc2nc2ccc(-c3ccccc3)cc12`, the growth inhibition was 99% (active).

Regarding `CN1CCC(NCc2ccc(-c3cccc(S(=O)(=O)NCCc4ccccn4)c3)cc2)CC1`, the growth inhibition is -8%.

For `Cc1ccc2sc(N(CCCn3ccnc3)C(=O)c3ccco3)nc2c1C`, the growth inhibition was 98% (active).

For the compound `Cc1ccc(-c2cc3nc4c(c(NCCCn5ccnc5)n3n2)CCC4)cc1`, the growth inhibition is 21%.

With `O=S(=O)(c1ccccc1)C1CC1`, the growth inhibition is 65% (active).

Take `CCCCCCc1ncc(-c2cc3cc(O)c(-c4ccccc4)cc3oc2=O)s1`: the growth inhibition was 63% (active).

`Cc1cc(N[C@@H](Cc2ccccc2)C(=O)NCCc2ccccc2)nc(NCCc2cccs2)n1`: the growth inhibition is 84% (active).

Turning to `COc1ccc(Nc2nccc(N3CCC(NC(=O)Nc4cccc(C(C)=O)c4)C3)n2)cc1` (stereo not given), the growth inhibition was 79% (active).

With `O=C(Nc1ccc(Cl)c(Cl)c1)C1CCC(=O)N1[C@@H](Cc1ccccc1)C(=O)NCCc1ccc(Cl)cc1` (stereo not given in full), the growth inhibition was -9%.

For the compound `CC(C)(C)OC(=O)/C=C(\C(=O)OCc1ccc([N+](=O)[O-])cc1)c1csc(NC(c2ccccc2)(c2ccccc2)c2ccccc2)n1`, the growth inhibition was 97% (active).

For `COC(=O)c1sc(-c2ccc(Cl)cc2)cc1N(CCCN1CCC(N2CCCCC2)CC1)S(=O)(=O)c1ccc(C)cc1`, the growth inhibition is 86% (active).

For `CN1C(=C2SC(=Nc3ccc4ncccc4c3)N(Cc3ccccc3)C2=O)Sc2ccc(Cl)cc21`, the growth inhibition is 75% (active).

`N#Cc1cccc(NC(=O)NC2CCN(CCCCCNC(=O)[C@@H]3C[C@H]3c3ccc(Cl)c(Cl)c3)CC2)c1`: the growth inhibition was -2%.

In the case of `CC(C)(C)COc1ccc2c(N)n[nH]c2c1`, the growth inhibition is 8%.

For the compound `COc1cc(NC2CCCC(NCc3cn(S(=O)(=O)c4ccccc4)c4ccccc34)C2)nc2ccccc12` (stereo not given), the growth inhibition was 61% (active).

Take `CN(C)CCNC(=O)c1cc2c(-c3ccc(Cl)cc3)nn(C)c2s1`: the growth inhibition was 81% (active).

As for `O=[N+]([O-])c1ccc(Oc2ccccc2CNCC2CCN(CC3CCCCC3)CC2)cc1`, the growth inhibition was 28%.

For `COc1cc2nc(NCCc3ccccc3)nc(N(C)Cc3ccccc3)c2cc1OC`, the growth inhibition is 58% (active).

As to `COc1ccc2nc(C)cc(NN=Cc3ccc(Cl)cc3)c2c1`, the growth inhibition is 100% (active).

As for `CN(C)CCOc1ccc(NC(=O)Nc2ccnc3c(Br)cccc23)cc1Cl`, the growth inhibition was 25%.

In the case of `COc1cc(-c2nc(-c3ccccc3)c(-c3ccc(C(=O)c4ccc(F)cc4)cc3)[nH]2)cc(OC)c1O`, the growth inhibition is 100% (active).

`O=C(/C=C/c1ccc(Cl)c(Cl)c1)NCCCCCN1CCC(c2[nH]nc(-c3ccccc3)c2Br)CC1`: the growth inhibition was 23%.

For the compound `c1ccc(CN2CCN(c3cc(-c4cncc(-c5ccccc5)c4)nc(-c4ccccc4)n3)CC2)cc1`, the growth inhibition is 12%.

For the compound `Cc1ccc(-n2cc(CNCCc3ncc(C)[nH]3)c(-c3ccc(F)cc3)n2)cc1`, the growth inhibition was 12%.

For `Cc1cc(C(=O)Nc2ccc(C)c(-c3nc(N(C(=O)c4ccc(F)c(C)c4)C4CCNCC4)nc4c3ccc(=O)n4-c3c(F)cccc3F)c2)ccc1F`, the growth inhibition is 99% (active).

For `CCC(O)(C#Cc1c(C)nc(N)nc1N)CC`, the growth inhibition was -5%.

With `COc1ccc(CC(=O)NC2CCN(c3ccnc4cc(Cl)ccc34)C2)cc1` (stereo not given), the growth inhibition was 88% (active).

Consider `O=C(Nc1ccc(Cl)cc1)N[C@H]1CCN(Cc2ccc(OCCCN3CCCCC3)cc2)C1`, for which the growth inhibition was -1%.

For `O=C(C=Cc1ccc(-c2nc3ccccc3[nH]2)cc1)NC1CCN(Cc2ccccc2)CC1`, the growth inhibition was 88% (active).

`Nc1c2c(nc3ccc(C(=O)Nc4ccccc4)cc13)CCCC2`: the growth inhibition was 78% (active).

Values taken from PubChem BioAssay.
